# This excerpt belongs to a sample that is enriched for the strongest signals.
# Legend:
# Experiment in all cases: glycan array binding signal (z-score within array); higher = stronger binding
# Conditions in all cases: glycan notation: IUPAC condensed, linker removed
# [1] = target: Fuc(a1-2)Gal(b1-3)GalNAc(b1-3)Gal
# How it was run: (§1)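 From the Consortium for Functional Glycomics database, 3228 arrays were curated, keeping only those whose protein sequence was available. Binding is given as a within-array Z-score averaged across arrays sharing a protein sequence and across linkers. Negative Z-scores can be read as non-binding.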
# Fuc(a1-2)Gal(b1-4)Glc = target: Fuc(a1-2)Gal(b1-4)Glc
# How it was run: as §1
# [2] = target: Fuc(a1-2)Gal(b1-4)GlcNAc(b1-3)Gal(b1-4)GlcNAc(b1-3)Gal(b1-4)GlcNAc
# How it was run: as §1
# [3] = target: Fuc(a1-2)Gal(b1-4)[Fuc(a1-3)]GlcNAc(b1-3)Gal(b1-4)[Fuc(a1-3)]GlcNAc
# How it was run: as §1
# [4] = target: Fuc(a1-2)[Gal(a1-4)]Gal(b1-4)GlcNAc
# How it was run: as §1
# [5] = target: Fuc(a1-2)[GalNAc(a1-4)]Gal(b1-4)GlcNAc
# How it was run: as §1
# [6] = target: Fuc(a1-3)[Gal(b1-4)]Glc6S
# How it was run: as §1
# [7] = target: Fuc(a1-3)[Gal(b1-4)]GlcNAc(b1-2)Man(a1-6)[Gal(b1-4)GlcNAc(b1-2)Man(a1-3)]Man(b1-4)GlcNAc(b1-4)GlcNAc
# How it was run: as §1
# [8] = target: Fuc(a1-3)[Gal(b1-4)]GlcNAc(b1-4)Gal(b1-4)[Fuc(a1-3)]GlcNAc(b1-4)Gal(b1-4)[Fuc(a1-3)]GlcNAc
# How it was run: as §1
# [9] = target: Fuc(a1-3)[Neu5Ac(a2-3)]Gal(b1-4)GlcNAc(b1-3)GalNAc
# How it was run: as §1
# [10] = target: Gal(b1-3)[Fuc(a1-4)]GlcNAc
# How it was run: as §1
# [11] = target: Gal(b1-3)[Neu5Ac(b2-6)]GalNAc
# How it was run: as §1
# [12] = target: Gal(b1-4)GalNAc(a1-3)[Fuc(a1-2)]Gal(b1-4)GlcNAc
# How it was run: as §1
# Gal3S(b1-3)GalNAc = target: Gal3S(b1-3)GalNAc
# How it was run: as §1
# Gal3S(b1-4)Glc6S = target: Gal3S(b1-4)Glc6S
# How it was run: as §1
# Gal6S(b1-4)Glc = target: Gal6S(b1-4)Glc
# How it was run: as §1
# Glc(b1-6)Glc = target: Glc(b1-6)Glc
# How it was run: as §1
# [13] = target: GlcNAc(b1-3)Gal(b1-4)GlcNAc(b1-3)Gal(b1-4)GlcNAc
# How it was run: as §1
# [14] = target: GlcNAc(b1-3)[GlcNAc(b1-6)]Gal(b1-4)GlcNAc
# How it was run: as §1
# [15] = target: GlcNAc(b1-4)[GlcNAc(b1-6)]GalNAc
# How it was run: as §1
# [16] = target: Man(a1-2)Man(a1-2)Man(a1-3)Man
# How it was run: as §1
# [17] = target: Man(a1-3)[Man(a1-6)]Man(a1-6)[Man(a1-3)]Man
# How it was run: as §1
# [18] = target: Neu5Ac(a2-3)Gal(b1-4)GlcNAc(b1-6)[Gal(b1-3)]GalNAc
# How it was run: as §1
# Neu5Ac(a2-8)Neu5Ac = target: Neu5Ac(a2-8)Neu5Ac
# How it was run: as §1
# [19] = target: Neu5Ac(a2-8)Neu5Ac(a2-3)[GalNAc(b1-4)]Gal(b1-4)Glc
# How it was run: as §1
# [20] = target: Neu5Ac(a2-8)Neu5Ac(a2-8)Neu5Ac(a2-8)Neu5Ac(a2-3)[GalNAc(b1-4)]Gal(b1-4)Glc
# How it was run: as §1
# [21] = target: Neu5Ac9Ac(a2-3)Gal(b1-4)GlcNAc
# How it was run: as §1
# [22] = target: Fuc(a1-2)Gal(b1-4)[Fuc(a1-3)]GlcNAc(b1-2)Man(a1-3)[Fuc(a1-2)Gal(b1-4)[Fuc(a1-3)]GlcNAc(b1-2)Man(a1-6)]Man(b1-4)GlcNAc(b1-4)GlcNAc
# How it was run: as §1
# [23] = target: Fuc(a1-3)[Gal3S(b1-4)]Glc6S
# How it was run: as §1
# Gal(a1-3)Gal(b1-4)Glc = target: Gal(a1-3)Gal(b1-4)Glc
# How it was run: as §1
# Gal(a1-3)GalNAc = target: Gal(a1-3)GalNAc
# How it was run: as §1
# Gal(b1-3)GalNAc = target: Gal(b1-3)GalNAc
# How it was run: as §1
# [24] = target: Gal(b1-3)[Fuc(a1-4)]GlcNAc(b1-2)Man(a1-3)[Gal(b1-3)[Fuc(a1-4)]GlcNAc(b1-2)Man(a1-6)]Man(b1-4)GlcNAc(b1-4)GlcNAc
# How it was run: as §1
# [25] = target: Gal(b1-4)GlcNAc(b1-3)Gal(b1-4)GlcNAc(b1-3)Gal(b1-4)GlcNAc
# How it was run: as §1
# [26] = target: Gal3S(b1-4)[Fuc(a1-3)]Glc
# How it was run: as §1
# GalNAc(a1-3)GalNAc = target: GalNAc(a1-3)GalNAc
# How it was run: as §1
# GalNAc(b1-3)GalNAc = target: GalNAc(b1-3)GalNAc
# How it was run: as §1
# [27] = target: GalNAc(b1-4)GlcNAc(b1-2)Man(a1-3)[GalNAc(b1-4)GlcNAc(b1-2)Man(a1-6)]Man(b1-4)GlcNAc(b1-4)GlcNAc
# How it was run: as §1
# GlcA(b1-3)GlcNAc = target: GlcA(b1-3)GlcNAc
# How it was run: as §1
# [28] = target: GlcNAc(a1-3)Gal(b1-4)GlcNAc
# How it was run: as §1
# [29] = target: GlcNAc(a1-4)Gal(b1-3)GlcNAc
# How it was run: as §1
# [30] = target: GlcNAc(b1-2)Gal(b1-3)GalNAc
# How it was run: as §1
# [31] = target: GlcNAc(b1-3)Gal(b1-3)GalNAc
# How it was run: as §1
# [32] = target: GlcNAc(b1-3)[GlcNAc(b1-4)][GlcNAc(b1-6)]GlcNAc
# How it was run: as §1
# [33] = target: Man(a1-2)Man(a1-3)[Man(a1-6)]Man(a1-6)[Man(a1-2)Man(a1-3)]Man(b1-4)GlcNAc(b1-4)GlcNAc
# How it was run: as §1
# Neu5Ac(a2-3)Gal = target: Neu5Ac(a2-3)Gal
# How it was run: as §1
# [34] = target: Neu5Ac(a2-3)Gal(b1-3)[Neu5Ac(a2-6)]GalNAc
# How it was run: as §1
# [35] = target: Neu5Ac(a2-3)Gal(b1-4)GlcNAc(b1-3)Gal(b1-4)[Fuc(a1-3)]GlcNAc
# How it was run: as §1
# [36] = target: Neu5Ac(a2-3)Gal(b1-4)[Fuc(a1-3)]GlcNAc(b1-6)[Gal(b1-3)]GalNAc
# How it was run: as §1
# [37] = target: Neu5Ac(a2-3)[GalNAc(b1-4)]Gal(b1-4)GlcNAc
# How it was run: as §1
# [38] = target: Neu5Ac(a2-8)Neu5Ac(a2-8)Neu5Ac(a2-3)[GalNAc(b1-4)]Gal(b1-4)Glc
# How it was run: as §1
# Neu5Gc(a2-6)GalNAc = target: Neu5Gc(a2-6)GalNAc
# How it was run: as §1
# [39] = target: Neu5Ac(a2-6)Gal(b1-4)GlcNAc(b1-2)Man(a1-3)Man(b1-4)GlcNAc(b1-4)GlcNAc
# How it was run: as §1
# [40] = target: Neu5Ac(a2-6)Gal(b1-4)GlcNAc(b1-2)Man(a1-3)[GlcNAc(b1-2)Man(a1-6)]Man(b1-4)GlcNAc(b1-4)GlcNAc
# How it was run: as §1
binder,measurement,setting,value
"Flo5 (Saccharomyces cerevisiae), P38894 (protein) MGSSHHHHHHSSGLVPRGSHMSGATEACLPAGQRKSGMNINFYQYSLKDSSTYSNAAYMAYGYASKTKLGSVGGQTDISIDYNIPCVSSSGTFPCPQEDSYGNWGCKGMGACSNSQGIAYWSTDLFGFYTTPTNVTLEMTGYFLPPQTGSYTFSFATVDDSAILSVGGSIAFECCAQEQPPITSTNFTINGIKPWDGSLPDNITGTVYMYAGYYYPLKVVYSNAVSWGTLPISVELPDGTTVSDNFEGYVYSFDDDLSQSNCTIPDPSIH",glycan array binding signal (z-score),[1],1.59
same,glycan array binding signal (z-score),Fuc(a1-2)Gal(b1-4)Glc,1.59
same,glycan array binding signal (z-score),[2],-0.14
same,glycan array binding signal (z-score),[3],-0.205
same,glycan array binding signal (z-score),[4],-0.23
same,glycan array binding signal (z-score),[5],3.78
same,glycan array binding signal (z-score),[6],-0.024
same,glycan array binding signal (z-score),[7],-0.206
same,glycan array binding signal (z-score),[8],-0.162
same,glycan array binding signal (z-score),[9],-0.232
same,glycan array binding signal (z-score),[10],-0.153
same,glycan array binding signal (z-score),[11],-0.121
same,glycan array binding signal (z-score),[12],-0.189
same,glycan array binding signal (z-score),Gal3S(b1-3)GalNAc,-0.17
same,glycan array binding signal (z-score),Gal3S(b1-4)Glc6S,8.31
same,glycan array binding signal (z-score),Gal6S(b1-4)Glc,-0.082
same,glycan array binding signal (z-score),Glc(b1-6)Glc,-0.203
same,glycan array binding signal (z-score),[13],-0.027
same,glycan array binding signal (z-score),[14],-0.156
same,glycan array binding signal (z-score),[15],-0.139
same,glycan array binding signal (z-score),[16],6.07
same,glycan array binding signal (z-score),[17],3.11
same,glycan array binding signal (z-score),[18],-0.196
same,glycan array binding signal (z-score),Neu5Ac(a2-8)Neu5Ac,-0.148
same,glycan array binding signal (z-score),[19],-0.104
same,glycan array binding signal (z-score),[20],-0.149
same,glycan array binding signal (z-score),[21],-0.126
"CTLX (Homo sapiens), Q6UXS0 (protein) SLCPLFWMEFKGHCYRFFPLNKTWAEADLYCSEFSVGRKSAKLASIHSWEENVFVYDLVNSCVPGIPADVWTGLHDHRQEGQFEWTDGSSYDYSYWDGSQPDDGVHADPEEEDCVQIWYRPTSALRSWNDNTCSRKFPFVCKIPSLTIH",glycan array binding signal (z-score),[1],0.292
same,glycan array binding signal (z-score),[22],3.01
same,glycan array binding signal (z-score),[23],5.87
same,glycan array binding signal (z-score),Gal(a1-3)Gal(b1-4)Glc,1.11
same,glycan array binding signal (z-score),Gal(a1-3)GalNAc,-1.04
same,glycan array binding signal (z-score),Gal(b1-3)GalNAc,0.235
same,glycan array binding signal (z-score),[24],4.2
same,glycan array binding signal (z-score),[25],-0.836
same,glycan array binding signal (z-score),[26],-0.137
same,glycan array binding signal (z-score),GalNAc(a1-3)GalNAc,-0.619
same,glycan array binding signal (z-score),GalNAc(b1-3)GalNAc,-0.421
same,glycan array binding signal (z-score),[27],0.305
same,glycan array binding signal (z-score),GlcA(b1-3)GlcNAc,0.103
same,glycan array binding signal (z-score),[28],-0.363
same,glycan array binding signal (z-score),[29],3.54
same,glycan array binding signal (z-score),[30],-0.988
same,glycan array binding signal (z-score),[31],4.33
same,glycan array binding signal (z-score),[32],-0.646
same,glycan array binding signal (z-score),[33],-0.346
same,glycan array binding signal (z-score),Neu5Ac(a2-3)Gal,-0.528
same,glycan array binding signal (z-score),[34],0.498
same,glycan array binding signal (z-score),[35],-0.47
same,glycan array binding signal (z-score),[36],4
same,glycan array binding signal (z-score),[37],-0.041
same,glycan array binding signal (z-score),[38],-1.09
same,glycan array binding signal (z-score),Neu5Gc(a2-6)GalNAc,-0.736
"Neuropilin-2 (Homo sapiens), O60462 (protein) MDMFPLTWVFLALYFSRHQVRGQPDPPCGGRLNSKDAGYITSPGYPQDYPSHQNCEWIVYAPEPNQKIVLNFNPHFEIEKHDCKYDFIEIRDGDSESADLLGKHCGNIAPPTIISSGSMLYIKFTSDYARQGAGFSLRYEIFKTGSEDCSKNFTSPNGTIESPGFPEKYPHNLDCTFTILAKPKMEIILQFLIFDLEHDPLQVGEGDCKYDWLDIWDGIPHVGPLIGKYCGTKTPSELRSSTGILSLTFHTDMAVAKDGFSARYYLVHQEPLENFQCNVPLGMESGRIANEQISASSTYSDGRWTPQQSRLHGDDNGWTPNLDSNKEYLQVDLRFLTMLTAIATQGAISRETQNGYYVKSYKLEVSTNGEDWMVYRHGKNHKVFQANNDATEVVLNKLHAPLLTRFVRIRPQTWHSGIALRLELFGCRVTDAPCSNMLGMLSGLIADSQISASSTQEYLWSPSAARLVSSRSGWFPRIPQAQPGEEWLQVDLGTPKTVKGVIIQGARGGDSITAVEARAFVRKFKVSYSLNGKDWEYIQDPRTQQPKLFEGNMHYDTPDIRRFDPIPAQYVRVYPERWSPAGIGMRLEVLGCDWTDSKPTVETLGPTVKSEETTTPYPTEEEATECGENCSFEDDKDLQLPSGFNCNFDFLEEPCGWMYDHAKWLRTTWASSSSPNDRTFPDDRNFLRLQSDSQREGQYARLISPPVHLPRSPVCMEFQYQATGGRGVALQVVREASQESKLLWVIREDQGGEWKHGRIILPSYDMEYQIVFEGVIGKGRSGEIAIDDIRISTDVPLENCMEPISAFAGENFKVDIPEIHEREGYEDEIDDEYEVDWSNSSSATSGSGAPSTDKEKSWLYTLDPILITIIAMSSLGVLLGATCAGLLLYCTCSYSGLSSRSCTTLENYNFELYDGLKHKVKMNHQKCCSEA",glycan array binding signal (z-score),[39],-0.201
same,glycan array binding signal (z-score),[40],-0.609
